Each structure is given as a SMILES string. Several values for one entry are separate records, joined by “and”; a condition that tells them apart may be missing. Equal entries are not always repeated. Records with an inconclusive call do not appear. Where a call stands in place of a potency, no number is given. A structure can be active in one record and inactive in another. Values without a mark were called inactive. Activity calls are given as the source filed them. Calls follow the shape of the dose curve; as a rule, active = well fitted inhibition curve with a large enough effect; inconclusive = small, poorly fitted or top-dose-only effect; inactive = flat fitted curve, though single readings scatter.
Also: nearly all actives have a fitted effect of over 60% in size.

The test system of one experiment is NIH3T3. As to the kind of experiment: Cytotoxic Profiling of Annotated Libraries Using Quantitative High-Throughput Screening (AID 1296008). Also: potency is read from the fitted curve at half-maximal effect. To be noted: Five cell lines viability, CellTiter-Glo ATP luminescence, 48-72 h; max response: active compounds read low. The method, boiled down:
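Cells exposed to compounds for 48 or 72 hr at 37 degrees Celsius. Viability read as ATP-coupled luminescence with CellTiter-Glo after 10 min at room temperature.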
For the compound `CCCCCCOc1cc2c(cc1N(C)c1ncc(C(=O)O)cn1)C(C)(C)CCC2(C)C`, the outcome was inactive.

Turning to `CCNCc1nc2c(N)nc3ccccc3c2n1CC(C)(C)O`, the outcome was inactive.

Consider `O=C(O)c1ccccc1NCCc1ccccc1`, for which the max response is 2.83%.

Take `CC(C)[C@@H](CS(=O)(=O)C(C)C)N1C(=O)[C@@](C)(CC(=O)O)C[C@H](c2cccc(Cl)c2)[C@H]1c1ccc(Cl)cc1`: the Potency is 6.51 µM (active) and 7.41 µM (active).

As to `C=C1C[C@@]23CCC4[C@@](C)(CCC[C@@]4(C)C(=O)OC)C2CC[C@@H]1C3` (stereo not given in full), the max response was 0.656%.

Regarding `CCC(C(=O)O)c1ccc(N2Cc3ccccc3C2=O)cc1` (stereo not given), the max response was 3.06%.

Regarding `CN1CCN(c2ccc(C(=O)Nc3n[nH]c4ccc(Cc5cc(F)cc(F)c5)cc34)c(NC3CCOCC3)c2)CC1`, the Potency is 10.5 µM (active).

With `CCN(Cc1cccnc1)C(=O)CN(c1ccc(OC)nc1)S(=O)(=O)c1ccccc1C`, the call was inactive.

Take `COc1ccc(-n2[nH]c(=O)c3[nH]c4cc(Cl)ccc4c(=O)c3c2=O)c(C)c1`: the max response was 4.85%.

With `CCOCCOC(=O)/C=C/c1ccc(OC)cc1`, the max response is -3.67%.

As for `Cc1ccccc1NC(=O)Nc1ccc(CC(=O)N(C)[C@@H](CC(C)C)C(=O)NCC[C@H](NC(=O)[C@@H]2CCCN2S(=O)(=O)c2cc(Cl)cc(Cl)c2)C(=O)O)cc1`, the max response is -5.85%.

In the case of `CN(C)c1nc(NC2CCC(NCCc3ccc(Br)cc3OC(F)(F)F)CC2)nc2ccccc12` (stereo not given), the Potency is 4.11 µM (active).

With `C=C1CC23CC1CCC2C12OC(=O)C(C)(CCC1O)C2C3C(=O)O` (stereo not given), the max response was 3.76%.

Regarding `C=CC(C)(O)C(O)CC1C(C)(O)C(O)C(O)C2C(C)(C)CCCC21C` (stereo not given), the compound was called inactive.

For the compound `C[C@H]1Oc2cc(cnc2N)-c2c(nn(C)c2C#N)CN(C)C(=O)c2ccc(F)cc21`, the Potency was 13.2 µM (active) and the max response is -87.5%.

`CC(C)N(CCCCOCC(=O)NS(C)(=O)=O)c1cnc(-c2ccccc2)c(-c2ccccc2)n1`: the max response was -0.443%.

The test system of a further experiment is HACAT. The experiment can be described thus: qHTS assay to identify novel small-molecules to repurpose for Merkel cell carcinoma treatment (AID 1296009). To be noted: MCC and control cell lines, CellTiter-Glo viability, 72 h; series mostly up to 44.8 µM. The method, boiled down:
(§1)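 CellTiter-Glo luminescence after 72 hr compound exposure at 37 degree celsius gave cell viability. Libraries NPC and MIPE were run as 8- and 11-point dose responses; RLUs normalized to DMSO (negative) and no-cell (cytotoxicity) controls.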
On the technique in general: qHTS replaces the single test concentration by a dilution series.
`CCCCCCOc1cc2c(cc1N(C)c1ncc(C(=O)O)cn1)C(C)(C)CCC2(C)C`: the Potency entry was “inactive”.

For `CCNCc1nc2c(N)nc3ccccc3c2n1CC(C)(C)O`, the Potency entry was “inactive”.

Take `O=C(O)c1ccccc1NCCc1ccccc1`: the Potency entry is “inactive”.

As to `C=C1C[C@@]23CCC4[C@@](C)(CCC[C@@]4(C)C(=O)OC)C2CC[C@@H]1C3` (stereo not given in full), the Potency entry was “inactive”.

Take `CCC(C(=O)O)c1ccc(N2Cc3ccccc3C2=O)cc1` (stereo not given): the Potency result was “inactive”.

As for `CCN(Cc1cccnc1)C(=O)CN(c1ccc(OC)nc1)S(=O)(=O)c1ccccc1C`, the Potency result was “inactive”.

Turning to `COc1ccc(-n2[nH]c(=O)c3[nH]c4cc(Cl)ccc4c(=O)c3c2=O)c(C)c1`, the Potency entry was “inactive”.

In the case of `CC(C)N(CCCCOCC(=O)NS(C)(=O)=O)c1cnc(-c2ccccc2)c(-c2ccccc2)n1`, the Potency entry was “inactive”.

The test system of another experiment is HEK293T. The experiment is described as above. The conditions noted are these: MCC and control cell lines, CellTiter-Glo viability, 72 h; at 44.8 µM (top of the series) unless noted. In a few lines: as §1
(ATP-based viability assays read luminescence as a measure of living cells.)
Consider `C=C1C[C@@]23CCC4[C@@](C)(CCC[C@@]4(C)C(=O)OC)C2CC[C@@H]1C3` (stereo not given in full), for which the result was inactive.

As for `CCN(Cc1cccnc1)C(=O)CN(c1ccc(OC)nc1)S(=O)(=O)c1ccccc1C`, the compound was called inactive.

For `COc1ccc(-n2[nH]c(=O)c3[nH]c4cc(Cl)ccc4c(=O)c3c2=O)c(C)c1`, the result was inactive.

Turning to `CCOCCOC(=O)/C=C/c1ccc(OC)cc1`, the call was inactive.

Consider `Cc1ccccc1NC(=O)Nc1ccc(CC(=O)N(C)[C@@H](CC(C)C)C(=O)NCC[C@H](NC(=O)[C@@H]2CCCN2S(=O)(=O)c2cc(Cl)cc(Cl)c2)C(=O)O)cc1`, for which the outcome was “inactive [at 17.4 µM]”.

`CC(C)N(CCCCOCC(=O)NS(C)(=O)=O)c1cnc(-c2ccccc2)c(-c2ccccc2)n1`: the compound was called inactive.

Another experiment has as its system MCC-13. The experiment is described as above. To be noted: MCC and control cell lines, CellTiter-Glo viability, 72 h; series mostly up to 46 µM. In a few lines: as §1
Take `O=C(O)c1ccccc1NCCc1ccccc1`: the compound was called inactive.

In the case of `CCC(C(=O)O)c1ccc(N2Cc3ccccc3C2=O)cc1` (stereo not given), the call was inactive.

For the compound `CCOCCOC(=O)/C=C/c1ccc(OC)cc1`, the compound was classed as inactive.

For another experiment, the system named is MCC-26. Described as above. To be noted: MCC and control cell lines, CellTiter-Glo viability, 72 h; series mostly up to 46 µM. The method, boiled down:
as §1
For the compound `O=C(O)c1ccccc1NCCc1ccccc1`, the call was inactive.

Turning to `CCC(C(=O)O)c1ccc(N2Cc3ccccc3C2=O)cc1` (stereo not given), the call was inactive.

Regarding `CCOCCOC(=O)/C=C/c1ccc(OC)cc1`, the call was inactive.

In another experiment the test system is MKL-1. The description is as above. The conditions noted are these: MCC and control cell lines, CellTiter-Glo viability, 72 h; series mostly up to 46 µM. The method, boiled down: as §1
Turning to `O=C(O)c1ccccc1NCCc1ccccc1`, the Potency result was “inactive”.

Turning to `CCC(C(=O)O)c1ccc(N2Cc3ccccc3C2=O)cc1` (stereo not given), the Potency result is “inactive”.

As for `CCOCCOC(=O)/C=C/c1ccc(OC)cc1`, the Potency entry was “inactive”.

Source of the values: PubChem BioAssay (NCATS).
